HCMV antiviral: blocks human cytomegalovirus replication | HFF cells, HCMV-luciferase reporter, 72 h; active compounds read low | activity change, negative = inhibition, % at 57.5 µM | 4.5% of 410,000 active | AID 1259415; in the data active means activity change below about -60%; inconclusive means no clear call, values can overlap the other calls; inactive means above about -39%
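Steps: HFFs plated, 16 h 37C; compounds added; HCMV-luciferase added to MOI 1 PFU/cell; 72 h 37C; OneGlo reagent, 5 min room temperature; luminescence read, normalized to controls.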
Marburg entry inh: Marburg virus entry inhibition | Marburg virus pseudotyped entry inhibition, cell reporter | Potency, µM (series often up to 37.8 µM), hits mostly inhibitors | 1.8% of 300,000 active | AID 540276; calls by dose curve; tested in HEK293 cells
Pf growth 96h: P. falciparum growth inhibition at 96 hour, primary screen for plastid delayed-death inhibitors | 6.9% of 320,000 active | Potency, µM (titrated, usually from 28.7 µM), usual class: inhibitors | P. falciparum luciferase reporter growth, 96 h
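Parasite growth measured via integrated firefly luciferase reporter in P. falciparum. Infected erythrocytes at 2% hematocrit, 0.05% parasitemia final were treated 96 hours at 37 C under 5% CO2, and luminescence was read.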
HCV inh: blocks hepatitis C virus | 3.4% of 340,000 active | Potency, µM (top dose mostly 41.8 µM), hits mostly inhibitors | Huh7.5.1 HCVcc-Cre infection, luciferase reporter, 44 h
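Antiviral activity was scored by luciferase reporter output from cells infected with HCVcc-Cre (~0.5 moi) in presence of compound, 44 h infection period, cells seeded 1,000/well 4 h prior.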
LASV entry inh: Lassa virus entry inhibition; 1.2% of 300,000 active; AID 540256; Potency, µM (titrated, usually from 37.9 µM), actives largely listed as inhibitors; Lassa virus pseudotype entry inhibition, cell reporter; calls by dose curve; tested in HEK293 cells; further: nearly all actives have a fitted effect of over 50% in size
Pf growth 48h: P. falciparum growth inhibition at 48 hours (one generation); P. falciparum luciferase growth in erythrocytes, 48 h; Potency, µM (doses to about 28.7 µM), actives largely listed as inhibitors; 5.9% of 310,000 active
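Growth was read as firefly luciferase luminescence after a 48 h, 37 C, 5% CO2 exposure of compounds to reporter-bearing P. falciparum cultures (0.1% parasitemia, 2% hematocrit final) in Albumax-supplemented RPMI 1640.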
Numbers stand for hits; i = inactive; ? = inconclusive; nt = no result shown; ! = repeats disagree; [ ] = another dose, or the depositor's remark. Shown are actives, neighbours in structure and some others; about 14% of the full set was active somewhere. Unless noted, the call rests on the fitted dose curve; in most records, active means well fitted inhibition curve with a large enough effect; inconclusive means small, poorly fitted or top-dose-only effect, or another doubt; inactive means no such curve, though single readings can be large or run the other way.

SMILES | HCMV antiviral | Marburg entry inh | Pf growth 96h | HCV inh | LASV entry inh | Pf growth 48h
Cc1ccc2nc(-c3ccc(F)cc3)c(CC3CCCCC3)n2c1 | i | nt | nt | nt | nt | nt
CS(=O)(=O)Nc1ccc(-c2ccc(/C=C3\SC(N)=NC3=O)o2)cc1 | i | nt | 3.3µM | i | nt | i
O=S(=O)(Nc1ccc(Br)cn1)c1ccc(Cl)s1 | i | nt | i | i | nt | i
CCOC(=O)c1cc(-c2ccccc2)n(CCC(=O)NCCc2ccc(C)cc2)c1C | i | nt | nt | nt | i | nt
Cc1c(CCOC(=O)C23CC4CC(CC(C4)C2)C3)sc[n+]1CC#N | -99 | ? | ? | i | ? | ?
COc1ccc(NC(=O)C(=O)c2cn(CC(=O)N3CCCC3)c3ccccc23)cc1OC | ? | ? | ? | ? | ? | i
CCCCn1c(=O)[nH]c(=O)c2c1nc(-c1ccc(OCCC)c(OCC)c1)n2CCOC | i | i | ? | 25.1µM | ? | 9.28µM
O=C(Nc1ccccc1)c1cc(C2COCCN2C(=O)c2cccs2)on1 (stereo not drawn) | -84.9 | nt | nt | nt | nt | nt
Cc1ccc(S(=O)(=O)N2c3ccccc3NC(=O)CC2C)cc1 (stereo not drawn) | i | i | i | i | i | ?
COc1cc(NC(=O)Cn2c(=O)n(C(C)C)c(=O)c3oc4ccccc4c32)cc(OC)c1 | i | nt | nt | nt | i | nt
O=C(CN1CCCC1)Nc1ccccc1Cl | i | ? | i | i | i | nt
Cc1ccc(NC(=S)NCc2ccco2)c(C)c1 | i | i | i | i | i | i
CC(NCC(=O)Nc1cc(S(=O)(=O)N2CCCCCC2)ccc1Cl)c1ccccc1 (stereo not drawn) | i | nt | ? | 12.6µM | nt | ?
Clc1ccc(CNc2ncnc3[nH]ncc23)cc1Cl | i | 3.98µM | nt | i | 7.08µM | nt
COc1ccc(CCNc2ncnc3c2c(-c2ccccc2)cn3-c2ccc(Cl)cc2)cc1OC | i | nt | nt | nt | i | nt
CCOc1ccccc1NC(=O)c1cn(C2CCCCC2)c(=O)c2c1c1ccccc1n2C | i | i | nt | nt | ? | nt
CC(=O)c1cn(CCOc2ccc(F)cc2)c2ccccc12 | i | nt | ? | 12.6µM | nt | ?
COc1ccc2oc(C(=O)Nc3nnc(C)s3)c(C)c2c1 | i | ? | i | i | 7.08µM | i
CNS(=O)(=O)c1cc(N(C)S(=O)(=O)c2ccc(C)cc2)c(C)cc1C | ? | ? | i | i | i | i
OCC1(CCc2ccccc2)CCN(Cc2cc(Cl)ccc2O)CC1 | i | i | i | i | i | i
CCC(C(=O)NC1CCCC1)N(Cc1ccco1)C(=O)Cn1nnc(-c2ccc(C)cc2)n1 (stereo not drawn) | i | ? | 9.3µM | ? | i | ?
O=C(CN1C(=O)S/C(=C\c2ccccc2F)C1=O)NC1C=CS(=O)(=O)C1 (stereo not drawn) | -62.7 | nt | ? | i | nt | ?
Cc1ccc2nc(Nc3nc(C)cc(C(F)(F)F)n3)nc(C)c2c1 | i | ? | 5.2µM | i | i | ?
CCOC(=O)CSc1nc2sc(C)c(C)c2c(=O)[nH]1 | i | i | i | i | i | i
C=CCN1C(=O)NC(=O)/C(=C/c2ccc(N(C)C)c(Br)c2)C1=O | i | i | i[5.75 µM] | i | 7.9µM | i
SMILES | HCMV antiviral | Marburg entry inh | Pf growth 96h | HCV inh | LASV entry inh | Pf growth 48h
CCNc1nc(N2CCCC2)nc(N2CCCC2)n1 | i | ? | i | 11.2µM | i | 11.7µM
Cc1ccc(NC(=O)CCNS(=O)(=O)c2cccs2)cc1F | i | i | i | i | i | i
O=C(CN1CCN(C(=O)c2cccc(S(=O)(=O)N3CCCC3)c2)CC1)Nc1ccccc1Cl | i | nt | ? | i | nt | 10.4µM
Cc1ccc(Nc2nc(N)nc(CCl)n2)cc1 | -108 | ? | ? | i | ? | ?
N#CC1=C2SCN(c3ccc(F)cc3)CN2C(=O)CC1c1cccc(F)c1 (stereo not drawn) | -93 | nt | ? | i | nt | nt
Cc1ccsc1C(=O)NN=C1CCCCCC1 | -99 | nt | ? | i | nt | i
Cc1noc(-c2ccc(C(F)(F)F)cc2)c1NC(=O)Nc1ccc(Cl)cc1 | -87.7 | nt | 2.62µM | ? | nt | 2.62µM
Cc1ccc(C(C(=O)NC2CCCCC2)N(Cc2ccco2)C(=O)C2COc3ccccc3O2)o1 (stereo not drawn) | i | ? | nt | i | i | 7.38µM
COc1ccc(NC(=O)COC(=O)CN2C(=O)C3CCCCC3C2=O)cc1 (stereo not drawn) | i | nt | nt | nt | nt | nt
CCCCCCCc1cc2ccc(F)cc2c2c(C(=O)OC)c(C(=O)OC)c(C(=O)OC)n12 | nt | i | nt | nt | nt | nt
Cc1ccc(NC(=O)c2cnn(-c3ccc(C)c(C)c3)c2C2CCN(C(=O)OC(C)(C)C)CC2)c(C)c1 | i | ? | nt | nt | ? | nt
CCOC(=O)C(Oc1ccc2c(-c3ccc(OC)cc3)cc(=O)oc2c1C)c1ccccc1 (stereo not drawn) | i | ? | i | i | 13µM | ?
COc1ccc(CCN2C(=O)CCC2(C)c2nnnn2-c2c(C)cccc2C)cc1OC (stereo not drawn) | i | nt | nt | nt | nt | nt
Cc1ccc(-c2nc(-c3ccccn3)no2)cc1[N+](=O)[O-] | i | nt | i | ? | nt | i
Cn1c2c(c(=O)n(C)c1=O)C(c1ccccc1OC(F)F)C1=C(CCCC1=O)N2 (stereo not drawn) | i | i | i | 2.8µM | i | i
Cc1ccc2nc(-c3ccccc3)c(Cc3ccsc3)n2c1 | i | nt | nt | nt | nt | nt
COc1ccc(N2CCN(C(=O)C3CCC(Cn4c(=S)[nH]c5ccccc5c4=O)CC3)CC2)cc1 (stereo not drawn) | -80.9 | 10.3µM | i | 1µM | i | ?
CCc1cccc2c(C(=O)CN3C(=O)NC4(CCCCCC4)C3=O)c[nH]c12 | -86.6 | ? | ? | 2.51µM | ? | ?
CC(=O)Nc1ccc2c(CN3C(=O)NC(C)(c4ccc(C)cc4)C3=O)cc(=O)oc2c1 (stereo not drawn) | i | i | ? | ? | ? | ?
O=C(NNC(=O)c1cc(-c2ccc(Cl)cc2Cl)nc2ccccc12)Nc1ccccc1 | i | ? | ? | ? | ? | ?
O=C(NCc1ccccc1)c1nc(-c2c(F)cccc2F)oc1-c1ccccc1 | i | nt | nt | nt | nt | nt
CCCn1c(=O)[nH]c(=O)c2c1nc(-c1ccc(OC)c(Br)c1)n2CCOC | i | i | ? | i | 7.94µM | i
COc1ccc(S(=O)(=O)N(CC(=O)N2CCC(C)CC2)c2ccc(C)cc2)cc1 | i | i | nt | nt | 7.1µM | nt
Fc1ccc(-c2cc(-c3nnc4n3CCCCC4)c3ccccc3n2)cc1 | i | i | ? | ? | i | ?
CCCCNC(C(=O)Nc1ccc([N+](=O)[O-])cc1Br)c1ccccc1 (stereo not drawn) | i | ? | i | i | i | i
SMILES | HCMV antiviral | Marburg entry inh | Pf growth 96h | HCV inh | LASV entry inh | Pf growth 48h
CCCCC[C@H]1CCCCC[C@@H](O)C[C@@H](O)[C@@H](O)/C=C/C(=O)O1 | i | nt | nt | nt | nt | nt
COc1cc(/C=C/c2nc(C#N)c(N3CCCCC3)o2)cc(OC)c1OC | i | i | nt | nt | i | nt
Cc1nc2c(=O)[nH]c(=S)[nH]c2[nH]c1=O | i | ? | nt | i | i | nt
COC(=O)[C@]12CCCCC=C1N(Cc1cccc3ccccc13)C(=O)[C@H](CC(=O)NCc1ccc(OC)c(OC)c1)C2 | -86 | nt | nt | nt | nt | nt
O=[N+]([O-])c1cc(S(=O)(=O)N2CCCCC2)ccc1NCc1cccc(Cl)c1 | i | ? | ? | ? | i | ?
COc1ccc(-n2c(N)c(C(=O)Nc3c(C)n(C)n(-c4ccccc4)c3=O)c3nc4ccccc4nc32)cc1 | i | i | 1.7µM | i | i | 4.7µM
COc1cc([C@@H]2c3cc4c(cc3[C@@H](O)[C@H]3COC(=O)[C@H]23)OCO4)cc(OC)c1O[Si](C)(C)C(C)(C)C | ? | nt | 8.28µM | i | nt | 7.38µM

Compound activity from PubChem BioAssay.
